# Data: publication PMC4336329 (PLoS ONE, 2015)
# Hit rate of the full screen: of about 310,000 compounds, about 14,000 (4.5%) showed an effect of 50% or more. The effect is printed as a negative number. The entries come from a sample that favours strong results as a whole.
# Biological target: human ether-à-go-go-related gene (hERG) potassium channel (human, UniProt Q12809)
# Experiment: primary screen, population patch clamp on CHO cells stably expressing hERG; higher = less effect of the substance
# 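Also: peak tail current of the secondary pulse compared with the same well before compound.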
# Sequence of human ether-à-go-go-related gene (hERG) potassium channel (Q12809 whole entry, looked up): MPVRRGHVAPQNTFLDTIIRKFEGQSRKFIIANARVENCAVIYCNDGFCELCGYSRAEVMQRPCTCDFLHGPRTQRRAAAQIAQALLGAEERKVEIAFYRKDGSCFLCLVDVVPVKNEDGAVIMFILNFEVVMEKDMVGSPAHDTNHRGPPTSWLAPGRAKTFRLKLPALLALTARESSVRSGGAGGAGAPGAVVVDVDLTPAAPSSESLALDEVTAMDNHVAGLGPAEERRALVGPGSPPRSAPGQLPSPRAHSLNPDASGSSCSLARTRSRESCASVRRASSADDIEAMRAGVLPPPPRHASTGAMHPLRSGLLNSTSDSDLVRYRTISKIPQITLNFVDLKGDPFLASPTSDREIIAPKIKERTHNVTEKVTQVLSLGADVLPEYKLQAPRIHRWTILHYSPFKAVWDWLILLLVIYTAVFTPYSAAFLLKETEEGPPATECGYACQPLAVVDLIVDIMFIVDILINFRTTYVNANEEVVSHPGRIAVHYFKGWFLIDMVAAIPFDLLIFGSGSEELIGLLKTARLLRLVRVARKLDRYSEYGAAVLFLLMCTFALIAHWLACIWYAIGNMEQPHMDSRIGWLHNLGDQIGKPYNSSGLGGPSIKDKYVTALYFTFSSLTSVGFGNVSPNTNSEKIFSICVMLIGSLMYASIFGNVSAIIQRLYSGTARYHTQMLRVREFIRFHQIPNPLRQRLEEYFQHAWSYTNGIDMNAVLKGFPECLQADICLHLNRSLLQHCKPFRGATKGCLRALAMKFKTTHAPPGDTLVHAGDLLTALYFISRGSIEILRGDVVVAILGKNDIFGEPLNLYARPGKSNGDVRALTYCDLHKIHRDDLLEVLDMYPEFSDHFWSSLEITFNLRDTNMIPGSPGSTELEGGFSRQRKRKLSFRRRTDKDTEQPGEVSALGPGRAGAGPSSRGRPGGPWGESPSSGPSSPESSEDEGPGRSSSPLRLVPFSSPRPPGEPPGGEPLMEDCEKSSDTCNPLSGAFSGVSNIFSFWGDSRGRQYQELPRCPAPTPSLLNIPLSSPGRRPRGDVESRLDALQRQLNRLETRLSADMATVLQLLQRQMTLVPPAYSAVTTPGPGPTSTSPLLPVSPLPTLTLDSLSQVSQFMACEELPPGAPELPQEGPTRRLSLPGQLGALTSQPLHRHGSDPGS
row,Structure (SMILES),"hERG current change (%, negative = inhibition) at 10uM [%]"
1,Cc1cc(C)cc(-c2nnc(SCC(=O)NCc3cccs3)o2)c1,4.21
2,Cc1ccc(C)c(NS(=O)(=O)c2cc3c4c(c2)CC(=O)N4CCC3)c1,4.86
3,CC(=O)NC1(c2cccc(F)c2)CCN(C(=O)Nc2ccc(C#N)cc2)CC1,-13.8
4,CCOC(=O)N1CCN(C(=O)C2CCN(c3ncnc4c3sc3cccc(F)c34)CC2)CC1,-59.9
5,CCn1cc(C(=O)NCC(OC)OC)c(=O)c2cc(S(=O)(=O)N(C)C3CCCCC3)ccc21,-44.2
6,CC(C(=O)OCC(=O)Nc1ccc(S(=O)(=O)N2CCCCC2)cc1)N1C(=O)c2ccccc2C1=O (stereo not shown),-16.4
7,O=c1c2c(nc3c(-c4ccccc4)c[nH]n13)CCC2,10.9
8,CCOC(=O)C1CCN(c2c(NCCCN3CCN(Cc4ccccc4)CC3)c(=O)c2=O)CC1,3.6
9,CSc1cccc(NC(=S)N(CCN(C)C)C(C)c2ccccn2)c1 (stereo not shown),-36.2
10,Cc1ccccc1C(=O)N1CCN(c2ccc(NC(=O)c3ccco3)cc2Cl)CC1,-43.2
11,Cc1sc2ncnc(N3CCC(C(=O)NNC(=O)COc4ccc(Br)cc4)CC3)c2c1C,-68.5
12,Cc1ccc(CSC2=NCCN2C(=O)c2ccc([N+](=O)[O-])cc2)cc1,-42.9
13,CCN1CCN(c2ccc([N+](=O)[O-])cc2C(=O)c2ccc(Cl)cc2)CC1,-72.8
14,O=C(NCc1ccccn1)c1c(Cl)cccc1Cl,2.78
15,COc1ccc(Nc2ncnc3c2c(C)c(C)n3CCCN(C)C)cc1,-32.7
16,CC(c1ccccc1)n1cncc1C(=O)O (stereo not shown),18
17,CNCC(O)CN1CCN(c2ccccc2OC)CC1.Cl (stereo not shown),12.7
18,CCn1c(COc2ccc(=O)n(-c3ccccc3)n2)nnc1SCc1ccc(OC)cc1,-67.7
19,O=C(Nc1ccc(F)cc1)OC1CN2CCC1CC2 (stereo not shown),-27.5
20,O=C(NCCCN1CCOCC1)c1cccc(S(=O)(=O)Nc2ccc(F)cc2)c1,-23.3
21,O=C(CC1SC(=O)N(c2ccccc2)C1=O)Nc1cccc2ccccc12 (stereo not shown),11.7
22,O=C(Nc1ccccc1)c1cccc(S(=O)(=O)Oc2ccc([N+](=O)[O-])cc2)c1,-56.4

row,Structure (SMILES),"hERG current change (%, negative = inhibition) at 10uM [%]"
1,CCN(CC)CCNC(=O)c1ccccc1N,-5.76
2,Cc1cccc(C)c1NC(=O)CN(C)C(=O)c1ccc(-c2cccc(C(F)(F)F)c2)o1,-12.5
3,CC(=O)NN1C(=O)c2ccccc2NC1c1ccco1 (stereo not shown),15.7
4,N#Cc1cn(-c2ccccc2)nc1-c1ccccc1,0.313
5,Cc1nn(Cc2ccccc2)c(C)c1C(=O)O,-19.1
6,Cc1ccc(-c2noc(CCC(=O)Nc3ccc4c(c3)OCO4)n2)cc1,3.68
7,Fc1cccc(CSc2nnc3ccc(-c4ccncc4)nn23)c1,-60.4
8,Cc1cc(C)cc(NC(=O)C(c2ccccc2)N2CCN(CC(=O)NC3CC3)CC2)c1 (stereo not shown),-28.3
9,COc1ccc(S(=O)(=O)N2Cc3ccccc3CC2C(=O)N2CCOCC2)cc1OC (stereo not shown),-18.7
10,CN(C)S(=O)(=O)c1cccc(COC(=O)CCNC(=O)c2ccc([N+](=O)[O-])cc2)c1,-55.2
11,COc1ccccc1NC(C)=[N+](C)CCNS(=O)(=O)c1ccc(Cl)cc1.[I-],-58.7
12,O=C(Nc1ccc(N2CCN(Cc3ccccc3)CC2)cc1)c1cccnc1,-14.4
13,Cc1ccc(C(=O)OCc2nnc(-c3ccccc3)o2)s1,-7.37
14,COC(=O)C1=C(C(=O)OC)C(c2cc(Br)ccc2O)c2sc(=O)[nH]c2S1 (stereo not shown),-47.6
15,COc1cc(C(=O)OCCC(C)C)cc(OC)c1O,-1.55
16,CCN1CCCC1CNC(=O)CSc1cc(=O)n(C)c2cc(Cl)ccc12 (stereo not shown),-32.7
17,COc1ccc(OC)c(Nc2nc(-c3ccc(O)c(O)c3)cs2)c1,10.8
18,O=S(=O)(Nc1nc2c(s1)CCCC2)c1ccc(F)cc1,-21.1
19,CCCCCCCCCCC[N+](C)(C)CC/C=C1/c2ccccc2Sc2ccc(Cl)cc21.[Br-],-32.8
20,CC(NC(=O)c1ccc(Cl)cc1)c1nnc(SCC(=O)NC2=NCCS2)n1C (stereo not shown),22.3
21,O=C(Nc1ccc(C(=O)N2CCC(O)(c3ccc(Cl)c(C(F)(F)F)c3)CC2)cc1)c1ccc(Br)o1,8.21
